# Shown are actives, neighbours in structure and some others; about 21% of the full set was active somewhere.
# VP16 counter: inhibits Gal4-VP16 luciferase reporter, ROR gamma counter-screen. Drosophila S2 Gal4-VP16 UAS-luciferase, luminescence, 20 h. Potency, µM (series often up to 53.6 µM), inactives show at the highest dose activity, negative = inhibition, actives largely listed as inhibitors. 310,000 compounds, 3.5% hits;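 further: Gal4-VP16 expression switched on by copper sulfate through the metallothionein promoter; potency means the concentration at half of the fitted maximal effect; nearly all actives have a fitted effect of over 50% in size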
# RORg inh: ROR gamma (mouse) transcription inhibition; P51450; Drosophila S2 Gal4-RORgamma UAS-luciferase reporter, 20 h; Potency, µM (highest dose often 53.6 µM), for the others: at the highest dose activity change, negative = inhibition, hits mostly inhibitors; 310,000 compounds, 5.4% hits; AID 2551; further: potency means the concentration at half of the fitted maximal effect; nearly all actives have a fitted effect of over 60% in size
# Target sequence (P51450 whole entry, looked up, the tested form may be a part): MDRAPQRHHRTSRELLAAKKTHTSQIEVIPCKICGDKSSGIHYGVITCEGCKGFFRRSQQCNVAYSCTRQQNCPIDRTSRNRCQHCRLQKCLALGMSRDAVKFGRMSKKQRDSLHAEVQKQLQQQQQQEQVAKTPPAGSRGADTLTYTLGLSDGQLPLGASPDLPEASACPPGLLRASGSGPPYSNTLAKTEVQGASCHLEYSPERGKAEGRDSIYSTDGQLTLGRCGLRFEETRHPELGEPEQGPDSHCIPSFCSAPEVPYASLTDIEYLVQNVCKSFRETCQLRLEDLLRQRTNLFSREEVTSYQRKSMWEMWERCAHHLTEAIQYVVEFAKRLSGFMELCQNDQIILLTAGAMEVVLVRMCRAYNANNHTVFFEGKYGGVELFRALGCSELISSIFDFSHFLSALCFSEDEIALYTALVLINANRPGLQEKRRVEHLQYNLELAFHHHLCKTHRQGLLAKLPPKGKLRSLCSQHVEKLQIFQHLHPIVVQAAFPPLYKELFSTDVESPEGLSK
#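 In this cell-based reporter format, copper sulfate (700 uM final) drives Gal4–ROR gamma fusion expression from a metallothionein promoter in Drosophila Schneider cells; compounds preincubated 1 hr, reporter read after 20 hr at ambient temperature.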
# DT40 TDP1 no CPT: qHTS for Inhibitors of human tyrosyl-DNA phosphodiesterase 1 (TDP1): qHTS in cells in absence of CPT; AID 686978, 2013; 420,000 compounds, 15% hits; DT40 Tdp1-/- hTDP1 cells, no CPT, ATP luminescence, 48 h; Potency, µM (top dose mostly 46.2 µM), for inactives: at the top dose activity change, negative = growth inhibition, hits mostly inhibitors; further: potency means the concentration at half of the fitted maximal effect; nearly all actives have a fitted effect of over 55% in size
#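 A cellular qHTS used chicken DT40 cells lacking endogenous Tdp1 but carrying stably transfected human TDP1. Compounds were applied without camptothecin, and cell growth kinetics were judged by ATP-dependent luminescence after ≥48 hr.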
# TDP1 cell CPT: DT40-hTDP1 cell growth loss with CPT. chicken DT40 Tdp1-/-;hTDP1 cells + 20 nM CPT, ATP luminescence, 48 h. AID 686979. 420,000 compounds, 12% hits. Potency, µM (highest dose often 46.2 µM), for the others: at the top dose activity change, negative = growth inhibition, usual class: inhibitors; further: potency means the concentration at half of the fitted maximal effect; nearly all actives have a fitted effect of over 55% in size
#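 Chicken DT40 Tdp1-/- cells stably complemented with human TDP1 were seeded at 400 cells/well in medium containing 20 nM camptothecin, exposed to pin-transferred compounds, and grown at 37 °C for at least 48 hr. Viability was read as ATP luminescence.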
# IL1B secr inh: inflammasome signaling inhibition, IL-1 beta readout | THP-1 LPS/ATP IL-1B secretion, AlphaLISA, 16 h; hits give low values | activity change, % at 57.5 µM | 360,000 compounds, 4.7% hits | AID 743279; in the data active means activity change below about -50%; inconclusive means mostly about -30% to -49%
#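 Secreted IL-1B measured by AlphaLISA bead assay after 16 h compound exposure of THP-1 cells; compounds (final up to 57.5 uM) added 1 h before LPS (250 ng/mL) and ATP (1.25 mM) stimulation; lower signal means less secretion.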
# ELG1 DNA repair: blocks ELG1-dependent DNA repair in HEK293T cells; 330,000 compounds, 2.3% hits; Potency, µM (titrated, usually from 46.1 µM), for the others: at the top dose activity change, negative = inhibition, actives largely listed as inhibitors; HEK293T ELG1-luciferase reporter, luminescence, 16 h; DNA damage induced by 5-fluorouridine; further: potency means the concentration at half of the fitted maximal effect; nearly all actives have a fitted effect of over 55% in size
#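 DMSO vehicle served as the neutral condition. Each well held 2,000 cells given 5-fluorouridine plus compound; after 16 hr at 37 °C/5% CO2, ONE-Glo was added and luciferase measured 30 min later.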
# * = called active by the depositor; ? = inconclusive; . = no result given; [ ] = dose if it differs, or a comment. Unless noted, the call rests on the fitted dose curve; in most records, active means well fitted curve in the direction sought with a large enough effect; inconclusive means small, poorly fitted or top-dose-only effect, or another doubt; inactive means no such curve, though single readings can be large; an effect the other way counts as inactive or inconclusive. On the % scale 0 is the no-effect control and ±100 the full control effect.
SMILES,VP16 counter,RORg inh,DT40 TDP1 no CPT,TDP1 cell CPT,IL1B secr inh,ELG1 DNA repair
COC(=O)c1c(-c2ccc(N(C)C)cc2)sc2ccc(OC)cc12,.,.,13µM*,?,39,?
O=C(CN1CCN(c2ncccn2)CC1)Nc1ccccc1-n1cccc1,?,27%,13µM*,?,-23,?
CC(C)OP(=O)(OC(C)C)C(NC(=O)c1ccccc1Br)C(N)=O (stereo unspecified),10%,1%,1%,21%,22,14%
Brc1ccccc1-n1nnc(-c2ccnc3ccccc23)n1,?,?,?,?,20,-13%
CC(C)CC(=O)Nc1ccc(C(=O)COc2ccc(-c3nnco3)cc2)cc1,2%,18%,23µM*,?,-13,-18%
C=C1CCN([C@@H](Cc2ccccc2)C(=O)NCc2ccccc2)S(=O)(=O)c2ccccc21,.,.,?,-24%,4,.
CC(=O)c1ccc(N2CCN(C(=O)COc3ccccc3F)CC2)c(F)c1,1%,?,23µM*,?,17,-1%
COc1ccc(NC(=O)Nc2cccc3ccccc23)cc1S(N)(=O)=O,11%,20%,0%,3%,20,-5%
COCC(C)N=C1NN=C(c2cc(C)n(Cc3ccccc3Cl)c2C)CS1 (stereo unspecified),-11%,-31%,12µM*,13µM*,?,?
Cc1oc(-c2ccc(Cl)cc2)nc1CSCC(=O)NC1CCN(Cc2ccccc2)CC1,-16%,22%,?,?,-61*,?
COc1cc(C)ccc1S(=O)(=O)NC(=O)Cn1nnc(COc2ccc3c(c2)CCCC3)c1C,.,.,0%,0%,20,.
C/C=C\C=C\C(=O)Nc1cccc(C2=NOC3(C2)C[C@H](C(N)=O)N(C(=O)c2ccccc2C(=O)c2ccccc2)C3)c1 (stereo partly specified),0%,7%,16µM*,?,-12,?
COc1ccc(-c2cn(-c3ccc(OC)cc3)c3[n+]2-c2ccccc2CC3)cc1,4.5µM*,?,0.21µM*,0.26µM*,-59*,9.2µM*
Cc1ccc(N2CN=C(c3ccccc3)NC2=S)cc1,-88%,?,?,?,2,?
O=C1c2ccccc2C(=O)C1c1nccc2ccccc12,?,?,12µM*,10µM*,22,?
CC(CCc1ccccc1)NCc1ccc(Cl)cc1Cl (stereo unspecified),-18%,-12%,?,?,-70*,-19%
COc1ccccc1C(=O)NCC(=O)N(C)Cc1nc2ccccc2c(=O)[nH]1,.,.,-1%,-17%,7,.
Fc1ccccc1CNc1nc(-c2cccnc2)nc2ccccc12,-14%,?,23µM*,?,-97*,?
Cc1ccccc1C(=O)NC(=S)N(C)CCc1ccccn1,?,7.1µM*,-2%,5%,-3,24%
CCCCCCCCCCCC[N+](C)(C)Cc1ccccc1,.,.,1.7µM*,1.5µM*,.,.
Cc1cc(C)n(-c2ccc(C(=O)NCC3Cc4cc(-c5cnccn5)ccc4O3)cc2)n1 (stereo unspecified),.,.,-27%,-10%[9.04 µM],.,.
O=C(CCc1nc2ccccc2c(=O)[nH]1)Nc1nnc(SCc2ccc(Cl)cc2)s1,.,.,?,-25%,16,0%
Cn1c(SCc2nnc(-c3ccccc3Br)o2)nc2sc3c(c2c1=O)CCC3,-2%,9%,18µM*,?,-29,?
Cc1nc2ccccc2nc1OCc1cccc(Cl)c1,1%,-14%,15µM*,?,19,?
CN(CC(=O)Nc1c(Cl)cccc1Cl)C(=O)CCC1CCCC1,11µM*,-56%,14%,-22%,0,?

# Screening data as filed in PubChem BioAssay.
